Experimental data reported in PubChem BioAssay (NCI).
The panel holds about 79,000 compounds, 15% with a hit somewhere; the sample as a whole holds those more often. A number with no mark means an inactive call. Cut-off read from the data, not from the text of the source: active = growth inhibition above about 70%; inactive = the rest.

Assay: NCI Yeast Anticancer Drug Screen. Data for the mec2-1 strain (AID 157)
Conditions: S. cerevisiae mec2-1 strain, at 50.0 µM, active compounds read high
Outline: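 Mutant yeast (mec2-1) grown with compound; growth inhibition relative to vehicle control reported.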
Compound `CC(=O)Nc1cccc2ccc([N+](=O)[O-])cc12` has a growth inhibition of 0.9%.
With `NC(=S)N/N=C/c1cc([N+](=O)[O-])ccc1O` the growth inhibition was -3.4%.
`Brc1ncccn1` gave a growth inhibition of -16.9%.
Compound `Cc1ccc(C)c(CNC(=O)NC(C)(C)C)c1` has a growth inhibition of -4.25%.
`CCCCCCCCCCCCCCCCCC[N+](C)(C)Cc1c(Cl)c(Cl)c(Cl)c(Cl)c1Cl` showed a growth inhibition of 8.9%.
For `CC1C2CC(C/C2=N/O)C1(C)C` (stereo not drawn), the growth inhibition was 19.1%.
In the case of `CC1(C(Cl)Cl)C=CC(=O)c2ccccc21` (stereo not drawn), the growth inhibition was 35.6%.
`Nc1ncnc2nc(N=Nc3ccc(S(=O)(=O)O)cc3)[nH]c12` gave a growth inhibition of -21.1%.
`Cc1ccc(C(C)(O)C2CC2)cc1` (stereo not drawn) showed a growth inhibition of -33.8%.
For `Cc1ccc(S(=O)(=O)OCC23CCC(CC2)CC3)cc1`, the growth inhibition was -9.85%.
`O=C(O)C(Cc1ccccc1)NS(=O)(=O)Cc1ccccc1` (stereo not drawn) showed a growth inhibition of -8.45%.
`OCCCNc1ncnc2[nH]ncc12` gave a growth inhibition of 16.1%.
`O=C(SCc1ccccc1)N(c1ccccc1)c1ccccc1` gave a growth inhibition of 11.9%.
`CCCOC(=O)c1cccnc1C(=O)OCCC` gave a growth inhibition of -10.2%.
In the case of `CCOC(=O)Cn1/c(=N/N=C(\C)c2ccc([N+](=O)[O-])o2)sc2cc(Cl)ccc21`, the growth inhibition was 9.05%.
`O=C(Nc1ccc(Cl)cc1)Nc1nnc(-c2cccc(-c3nnc(NC(=O)Nc4ccc(Cl)cc4)o3)c2)o1` showed a growth inhibition of 34.3%.
For `CC(C)(C)CC(C)(C)N(CSc1ccc2ccccc2c1)CSc1ccc2ccccc2c1`, the growth inhibition was 4.55%.
`C#CC(C)(CC)OC(C)=O` (stereo not drawn) gave a growth inhibition of -16.4%.
